In PubChem BioAssay (NCATS):
Where “and” joins values, the source holds several entries; their conditions need not be identical. Identical values can stand only once. Inconclusive results are not listed. Calls of active or inactive are those of the source. Calls come from the whole dose curve; as a rule, active = well fitted inhibition curve with a large enough effect; inconclusive = small, poorly fitted or top-dose-only effect; inactive = flat fitted curve, though single readings scatter.

Key:
Test in all cases: Cytotoxic Profiling of Annotated Libraries Using Quantitative High-Throughput Screening (AID 1296008); note: nearly all actives have a fitted effect of over 60% in size
Conditions in all cases: Five cell lines viability, CellTiter-Glo ATP luminescence, 48-72 h; max response: active compounds read low
CRL-7250 = normal cell line; test system: CRL-7250
In short: (§1)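 Cells exposed to compounds for 48 or 72 hr at 37 degrees Celsius. Viability read as ATP-coupled luminescence with CellTiter-Glo after 10 min at room temperature.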

HaCat = test system: HaCat
In short: as §1

KB-3-1 = test system: KB-3-1
In short: as §1

NIH3T3 = test system: NIH3T3
In short: as §1
% is set by controls: 0 for no effect and ±100 for the full control effect; potency is the fitted concentration of half-maximal effect.

C=C[C@](C)(O)CC[C@H]1C(C)=CC(=O)[C@H]2C(C)(C)CCC[C@]12C
inactive: max response (CRL-7250) -9.12% | max response (HaCat) 1.13% | max response (KB-3-1) -5.31% | max response (NIH3T3) 0.554%

CC(=O)O[C@@H]1CC2C(/C=C(\C)C(=O)[C@@]3(O)C[C@@H](C)[C@H](OC(=O)c4ccccc4)C3/C=C/1C)C2(C)C (stereo not given in full)
inactive: outcome (CRL-7250) | max response (HaCat) -1.64% | outcome (KB-3-1) | max response (NIH3T3) 1.35%

O=C(Nc1ccccc1C(=O)NC1CCCCNC1=O)c1cc2ccccc2s1 (stereo not given)
inactive: outcome (CRL-7250) | max response (HaCat) 4.7% | max response (KB-3-1) -2.87% | max response (NIH3T3) 4.3%

CCC(CC)(NC(=O)C(C)C)C(=O)N[C@@H](CCCN=C(N)N)C(=O)NC1(C(=O)NC(c2ccc(F)cc2)c2ccc(F)cc2)CCCC1
inactive: max response (CRL-7250) 2.72% | max response (HaCat) -3.8% | max response (KB-3-1) 7.28% | max response (NIH3T3) -2.32%

C=C[C@H](/C=C\c1ccc(O)cc1)c1ccc(O)cc1
inactive: max response (CRL-7250) -3.27% | max response (HaCat) 1.54% | max response (KB-3-1) -11.7% | outcome (NIH3T3)

O=C1Nc2ccccc2-c2nc3ccccc3c(=O)n2-c2c(O)cccc21
inactive: max response (CRL-7250) 3.48% | max response (HaCat) -26.5% | max response (KB-3-1) 0.451% | max response (NIH3T3) 1.73%

CCC[C@@]1(CCc2ccccc2)CC(O)=C([C@H](CC)c2cccc(NS(=O)(=O)c3ccc(C(F)(F)F)cn3)c2)C(=O)O1
inactive: outcome (CRL-7250) | max response (HaCat) 2.03% | max response (KB-3-1) -13.2% and -6.18% | outcome (NIH3T3)

Cn1cc(-c2ccc(S(=O)(=O)n3ccc(/C=C/C(=O)Nc4ccccc4N)c3)cc2)cn1
active: Potency (CRL-7250) 9200 nM | Potency (KB-3-1) 1460 nM | Potency (NIH3T3) 4610 nM
inactive: max response (HaCat) -149%

C=CC(C)(O)CC/C=C(\C)C(=O)OC1C(O)C(CO)OC(OC(=O)C23CCC(C)(C)CC2C2=CCC4C5(C)CCC(OC6OC(COC7OCC(OC(C)=O)C(O)C7OC7OC(COC(C)=O)C(O)C(O)C7OC(C)=O)C(O)C(O)C6OC6OCC(O)C(O)C6O)C(C)(C)C5CCC4(C)C2(C)C(O)C3O)C1OC1OCC(OC2OCC(O)C(OC3OCC(O)C(O)C3O)C2O)C(O)C1O (stereo not given)
inactive: max response (HaCat) -18.3% | max response (KB-3-1) -19.5% | max response (NIH3T3) -5.37%
active: Potency (CRL-7250) 891 nM

O=C(O)c1cccc(-c2ccc(-c3cn(C(=O)N4CCCCC4Cc4ccccc4)nn3)cc2)c1 (stereo not given)
inactive: max response (CRL-7250) 0.106% | max response (HaCat) -16.1% | max response (KB-3-1) 9.26% | max response (NIH3T3) -1.06%

COC(=O)CC[C@@H](C)C1CCC2C3CCC4C[C@H](OC(C)=O)CCC4(C)C3C[C@H](O)C21C (stereo not given in full)
inactive: max response (CRL-7250) -0.684% | max response (HaCat) -5.91% | max response (KB-3-1) 9.49% | outcome (NIH3T3)

CC(C)=CCCC1(C)C2CCC1(C)C(O)C2 (stereo not given)
inactive: max response (CRL-7250) -2.07% | max response (HaCat) -23% | max response (KB-3-1) -23.6% | max response (NIH3T3) 0.907%

COC1CC(=O)C23C(=O)NC(CC(C)C)C2C(C)C(C)=CC3/C=C(\C)CCCC1O (stereo not given)
inactive: max response (CRL-7250) -6.23% | max response (HaCat) 3.61% | max response (KB-3-1) 1.14% | max response (NIH3T3) -14.9%

CC(C)CCNc1ncccc1C(=O)N1CCN(Cc2ccccc2)CC1
inactive: max response (CRL-7250) -4.32% | max response (HaCat) 1.63% | max response (KB-3-1) 4.22% | max response (NIH3T3) 2.66%

CC(C)=CCc1cc2c(cc1O)OC[C@H]1c3ccc(O)cc3O[C@@H]21
inactive: max response (CRL-7250) -7.41% | max response (HaCat) -13.5% | max response (KB-3-1) -5.17% | max response (NIH3T3) -23.2%

COc1cc2ncnc(Nc3ccc(F)c(Cl)c3)c2cc1O
inactive: outcome (CRL-7250) | max response (KB-3-1) -4.6% | outcome (NIH3T3)
active: Potency (HaCat) 1300 nM

Cc1c(F)ccc(C(=O)Nc2cc([N+](=O)[O-])ccc2N2CCN(C)CC2)c1Cl
inactive: max response (CRL-7250) 1.68% | max response (HaCat) 0.293% | outcome (KB-3-1) | max response (NIH3T3) 1.43%

Cc1nc(N2CCN(C(=O)c3ccco3)CC2)c2c3c(sc2n1)CCCC3
inactive: max response (CRL-7250) -5.8% | max response (HaCat) 1.01% | max response (KB-3-1) -12.8% | max response (NIH3T3) 1.1%

CNCc1cc(-c2ccccc2F)n(S(=O)(=O)c2cccnc2)c1
inactive: max response (CRL-7250) -3.13% | max response (HaCat) -5.62% | max response (KB-3-1) -0.384% | max response (NIH3T3) 0.556%

O=C(CSc1nc2ccccc2c(=O)n1-c1ccccc1)Nc1ccc2c(c1)CCC2
inactive: max response (CRL-7250) 1.59% | max response (HaCat) -10.2% | outcome (KB-3-1) | max response (NIH3T3) -0.829%
